Each structure is given as a SMILES string. Values joined by “and” are separate entries in the source; they are usually repeats but may differ in a detail not shown here. Equal entries are not always repeated. Records with an inconclusive call do not appear. Active and inactive are the calls of the source. How the source made its calls: active means hit-call score of the fitted dose curve at least 0.9, where 1 is the maximum; inconclusive means response in the unintended direction; inactive means score below 0.9.

Here are results for five compounds from PubChem BioAssay (EPA / NIEHS).

Assay [1] in a line: ATG_M_06_XSP2: Attagene TRANS-FACTORIAL Multi-Species (XSP2) HepG2 Assay for M06 Transcription Factor (Internal Marker) (AID 2283811).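 Further: hits are increases in signal above the DMSO baseline.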 Summed up:
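HepG2 cells transiently transfected with GAL4-UAS multi-reporter constructs, dosed 24 h with 3 nM 6-alpha-fluorotestosterone plus 1.5 nM norgestrel present to stimulate androgen receptor. Reporter mRNA quantified by RT-PCR, 6-FAM labelling, HpaI digestion and capillary electrophoresis; gain-of-signal fitted versus DMSO baseline.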

Assay [2] concerns turtle Estrogen Receptor (ERa), gene 101933533. As to the kind of experiment: ATG_trERa_XSP2: Attagene TRANS-FACTORIAL Multi-Species (XSP2) HepG2 Assay for turtle Estrogen Receptor (ERa) (AID 2283812).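 Further: human HepG2 liver cells transiently expressing turtle ERa-Gal4 chimeric receptor; actives raise reporter signal above DMSO so AC50 reflects agonist activity.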 Summed up: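 HepG2 cells transiently transfected with GAL4-UAS reporter units expressing turtle ERa-Gal4 chimera. Reporter mRNA measured after 24 h dosing by RT-PCR, fluorescent labelling and capillary electrophoresis; gain of signal fitted versus DMSO.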

Assay [3] has as its target chicken Estrogen Receptor (ERa), ESR1 (gene 396099) (UniProt P06212). As to the kind of experiment: ATG_chERa_XSP2: Attagene TRANS-FACTORIAL Multi-Species (XSP2) HepG2 Assay for chicken Estrogen Receptor (ERa) (AID 2283817).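 Further: actives raise reporter signal above DMSO so AC50 reflects ER activation.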 In outline:
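HepG2 cells transiently transfected with multiplexed GAL4-UAS reporter units expressing chimeric chicken ERa-Gal4; 24 h compound exposure. Reporter mRNA measured by RT-PCR with 6-FAM labelling, HpaI digestion and capillary electrophoresis; gain-of-signal fitted versus DMSO.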

In assay [4] the test system is zebrafish Estrogen Receptor (ER2a), gene 317734. Nature of the assay: ATG_zfER2a_XSP2: Attagene TRANS-FACTORIAL Multi-Species (XSP2) HepG2 Assay for zebrafish Estrogen Receptor (ER2a) (AID 2283818).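 Further: hits raise reporter mRNA so AC50 reflects activation of zebrafish ER2a.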 In outline:
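HepG2 cells transiently transfected with GAL4-UAS reporter units and chimeric zebrafish ER2a-Gal4, exposed 24 h; medium contains 3 nM 6-alpha-fluorotestosterone and 1.5 nM norgestrel. Reporter mRNA quantified by RT-PCR, HpaI digestion, capillary electrophoresis; gain versus DMSO.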

Assay [5] has as its target Estrogen receptor beta (Homo sapiens) (UniProt Q92731). As to the kind of experiment: ATG_hERb_XSP2: Attagene TRANS-FACTORIAL Multi-Species (XSP2) HepG2 Assay for human Estrogen Receptor (ERb) (AID 2283813).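 Further: actives raise reporter mRNA above DMSO so AC50 reflects agonist induction.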 In outline:
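HepG2 cells transiently transfected with GAL4-UAS reporter units and chimeric human ERb-Gal4, 24 h exposure. Reporter mRNA quantified by RT-PCR with FAM labelling, HpaI digestion and capillary electrophoresis; gain of signal versus DMSO.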

Assay [6] can be described thus: ATG_M_19_XSP1: Attagene TRANS-FACTORIAL Multi-Species (XSP1) HepG2 Assay for M19 Transcription Factor (Internal Marker) (AID 2283798). Summed up: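 HepG2 cells transiently transfected with multiplexed GAL4-UAS reporter units, dosed 24 h with 3 nM 6-alpha-fluorotestosterone present for partial AR stimulation. Reporter mRNA measured by RT-PCR with capillary electrophoresis; gain-of-signal fitted relative to DMSO.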

Assay [7] is described as follows: ATG_M_32_XSP1: Attagene TRANS-FACTORIAL Multi-Species (XSP1) HepG2 Assay for M32 Transcription Factor (Internal Marker) (AID 2283799). Summed up: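 HepG2 cells transiently transfected with multi-species TRANS reporter units, dosed 24 h with 3 nM 6-alpha-fluorotestosterone present. Internal-marker reporter mRNA quantified by RT-PCR and capillary electrophoresis; positive-direction fit versus DMSO.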

Assay [8] deals with Peroxisome proliferator-activated receptor gamma (Homo sapiens) (UniProt P37231). As to the kind of experiment: ATG_hPPARg_XSP1: Attagene TRANS-FACTORIAL Multi-Species (XSP1) HepG2 Assay for human Peroxisome Proliferator-activated Receptor gamma (PPARg) (AID 2283800). Summed up:
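HepG2 cells transiently transfected with GAL4-UAS reporter units carrying chimeric NR-Gal4 proteins; 3 nM 6-alpha-fluorotestosterone present. After 24 h dosing, reporter mRNA quantified by RT-PCR and capillary electrophoresis; gain of signal relative to DMSO.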

Assay [9] has as its system zebrafish Peroxisome Proliferator-activated Receptor gamma (PPARg), gene 557037. As to the kind of experiment: ATG_zfPPARg_XSP1: Attagene TRANS-FACTORIAL Multi-Species (XSP1) HepG2 Assay for zebrafish Peroxisome Proliferator-activated Receptor gamma (PPARg) (AID 2283801). In outline: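 HepG2 cells transiently transfected with GAL4-UAS reporter units including a zebrafish PPARg–GAL4 chimera, dosed 24 h with 3 nM 6-alpha-fluorotestosterone present. Reporter mRNA quantified by RT-PCR, FAM labelling, HpaI digestion and capillary electrophoresis; induction versus DMSO.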

The target of assay [10] is mouse Peroxisome Proliferator-activated Receptor gamma (PPARg), Pparg (gene 19016) (UniProt P37238). Nature of the assay: ATG_mPPARg_XSP1: Attagene TRANS-FACTORIAL Multi-Species (XSP1) HepG2 Assay for mouse Peroxisome Proliferator-activated Receptor gamma (PPARg) (AID 2283802). In outline:
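HepG2 cells transiently transfected with GAL4-UAS reporter units driven by mouse PPARg–GAL4 chimera; 3 nM 6-alpha-fluorotestosterone present. After 24 h dosing, reporter mRNA quantified by RT-PCR, fluorescent labelling and capillary electrophoresis; gain of signal versus DMSO.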

Assay [11] addresses Nuclear receptor subfamily 1 group I member 2 (Mus musculus) (UniProt O54915). Nature of the assay: ATG_mPXR_XSP1: Attagene TRANS-FACTORIAL Multi-Species (XSP1) HepG2 Assay for mouse Pregnane X Receptor (PXR) (AID 2283803). In outline:
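Transiently transfected HepG2 cells expressing a receptor-Gal4 chimera drive a GAL4-UAS reporter; 3 nM 6-alpha-fluorotestosterone included. Reporter mRNA read 24 h post-dose by RT-PCR and capillary electrophoresis; gain of signal relative to DMSO.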

In assay [12] the test system is turtle Thyroid Hormone Receptor, alpha (TRa), gene 101949057. As to the kind of experiment: ATG_trTRa_XSP1: Attagene TRANS-FACTORIAL Multi-Species (XSP1) HepG2 Assay for turtle Thyroid Hormone Receptor, alpha (TRa) (AID 2283806). In outline:
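HepG2 cells transiently transfected with GAL4-UAS reporter units and chimeric receptor-Gal4 constructs, with 3 nM 6-alpha-fluorotestosterone present. Reporter mRNA was quantified 24 h after dosing by RT-PCR, 6-FAM labelling and capillary electrophoresis; gain of signal versus DMSO.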

The target in assay [13] is zebrafish Thyroid Hormone Receptor alpha (TRa), thraa (gene 30670) (UniProt Q98867). Nature of the assay: ATG_zfTRa_XSP1: Attagene TRANS-FACTORIAL Multi-Species (XSP1) HepG2 Assay for zebrafish Thyroid Hormone Receptor alpha (TRa) (AID 2283807). Summed up: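 HepG2 cells transiently transfected with GAL4-UAS reporter units including a zebrafish TRa–Gal4 chimera, dosed 24 h with 3 nM 6-alpha-fluorotestosterone present. Reporter mRNA quantified by RT-PCR and capillary electrophoresis; gain versus DMSO.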

Assay [14] addresses human Thyroid hormone Receptor beta (TRb), THRB (gene 7068) (UniProt P10828). As to the kind of experiment: ATG_hTRb_XSP1: Attagene TRANS-FACTORIAL Multi-Species (XSP1) HepG2 Assay for human Thyroid hormone Receptor beta (TRb) (AID 2283808). In outline: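 HepG2 cells transiently transfected with reporter units driving GAL4-UAS reporters for chimeric NR-Gal4 proteins; 24 h chemical exposure with 3 nM 6-alpha-fluorotestosterone present. Reporter mRNA quantified by RT-PCR and capillary electrophoresis, gain of signal versus DMSO.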

Assay [15] concerns the target zebrafish Thyroid Hormone Receptor beta (TRb), thrb (gene 30607) (UniProt Q9PVE4). As to the kind of experiment: ATG_zfTRb_XSP1: Attagene TRANS-FACTORIAL Multi-Species (XSP1) HepG2 Assay for zebrafish Thyroid Hormone Receptor beta (TRb) (AID 2283809). In outline: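 HepG2 cells transiently transfected with multiplexed GAL4-UAS reporter units expressing chimeric zebrafish TRb–Gal4. Dosed 24 h with 3 nM 6-alpha-fluorotestosterone present; reporter mRNA measured by RT-PCR, HpaI digestion and capillary electrophoresis; gain of signal versus DMSO.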

Assay [16] can be described thus: ATG_XTT_Cytotoxicity_XSP1: Cytotoxicity Assessment in the Attagene TRANS-FACTORIAL Multi-Species (XSP1) HepG2 Assay (AID 2283810). In outline: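 XTT viability readout taken at 24 hours post-dosing in HepG2 liver cells co-treated with 3 nM 6-alpha-fluorotestosterone. Signal loss relative to DMSO controls reflects cytotoxicity.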
Assay [17] has as its target GAL4 Transcription Factor (Internal Marker), GAL4 (gene 855828) (UniProt P04386). As to the kind of experiment: ATG_GAL4_XSP2: Attagene TRANS-FACTORIAL Multi-Species (XSP2) HepG2 Assay for GAL4 Transcription Factor (Internal Marker) (AID 2283814).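 Further: GAL4 reporter mRNA background control in MRTU transfected cells not a receptor target.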 Summed up: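 HepG2 cells transiently transfected with GAL4-UAS reporter units, stimulated with 3 nM 6-alpha-fluorotestosterone plus 1.5 nM norgestrel, dosed 24 h. Reporter mRNA by RT-PCR/capillary electrophoresis; gain-of-signal fit versus DMSO, background control.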

Assay [18] in a line: ATG_M_61_XSP1: Attagene TRANS-FACTORIAL Multi-Species (XSP1) HepG2 Assay for M61 Transcription Factor (Internal Marker) (AID 2283797). In outline:
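HepG2 cells transiently transfected with multiplexed GAL4-driven reporter units, dosed 24 h with 3 nM 6-alpha-fluorotestosterone present. Reporter mRNA quantified by RT-PCR, 6-FAM labelling, HpaI digestion and capillary electrophoresis; internal-marker background control, gain of signal versus DMSO.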

The subject of assay [19] is turtle Androgen Receptor (AR), gene 101947425. As to the kind of experiment: ATG_trAR_XSP2: Attagene TRANS-FACTORIAL Multi-Species (XSP2) HepG2 Assay for turtle Androgen Receptor (AR) (AID 2283815). Summed up:
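HepG2 cells transiently transfected with GAL4-UAS reporter units for chimeric NR-Gal4 receptors; 24 h dosing in presence of 3 nM 6-alpha-fluorotestosterone and 1.5 nM norgestrel. Reporter mRNA by RT-PCR and capillary electrophoresis, gain of signal versus DMSO.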

The subject of assay [20] is chicken Androgen Receptor (AR), gene 422165. Nature of the assay: ATG_chAR_XSP2: Attagene TRANS-FACTORIAL Multi-Species (XSP2) HepG2 Assay for chicken Androgen Receptor (AR) (AID 2283819).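 Further: hits raise reporter mRNA above DMSO so potency is for activation.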 Summed up: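 HepG2 cells transiently transfected with chicken AR–GAL4 chimeric reporter constructs, stimulated with 3 nM 6-alpha-fluorotestosterone plus 1.5 nM norgestrel, dosed 24 h. Reporter mRNA quantified by RT-PCR and capillary electrophoresis; gain of signal fitted versus DMSO.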

Sequence of Estrogen receptor beta (Homo sapiens) (Q92731 whole entry, looked up, the tested form may be a part): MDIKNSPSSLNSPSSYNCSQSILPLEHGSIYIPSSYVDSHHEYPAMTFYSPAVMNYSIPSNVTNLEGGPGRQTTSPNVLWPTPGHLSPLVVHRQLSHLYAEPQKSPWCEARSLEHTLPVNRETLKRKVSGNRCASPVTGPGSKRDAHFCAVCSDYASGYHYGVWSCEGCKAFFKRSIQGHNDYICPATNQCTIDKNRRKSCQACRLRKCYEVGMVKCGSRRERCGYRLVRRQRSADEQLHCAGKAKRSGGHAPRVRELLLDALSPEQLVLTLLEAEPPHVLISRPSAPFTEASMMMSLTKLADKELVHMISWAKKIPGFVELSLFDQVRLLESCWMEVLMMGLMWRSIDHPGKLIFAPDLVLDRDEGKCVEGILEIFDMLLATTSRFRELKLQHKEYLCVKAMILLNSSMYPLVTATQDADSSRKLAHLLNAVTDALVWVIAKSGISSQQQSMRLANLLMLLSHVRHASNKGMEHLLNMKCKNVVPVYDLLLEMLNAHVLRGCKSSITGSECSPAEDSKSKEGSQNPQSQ
Sequence of chicken Estrogen Receptor (ERa), ESR1 (gene 396099) (P06212 whole entry, looked up, the tested form may be a part): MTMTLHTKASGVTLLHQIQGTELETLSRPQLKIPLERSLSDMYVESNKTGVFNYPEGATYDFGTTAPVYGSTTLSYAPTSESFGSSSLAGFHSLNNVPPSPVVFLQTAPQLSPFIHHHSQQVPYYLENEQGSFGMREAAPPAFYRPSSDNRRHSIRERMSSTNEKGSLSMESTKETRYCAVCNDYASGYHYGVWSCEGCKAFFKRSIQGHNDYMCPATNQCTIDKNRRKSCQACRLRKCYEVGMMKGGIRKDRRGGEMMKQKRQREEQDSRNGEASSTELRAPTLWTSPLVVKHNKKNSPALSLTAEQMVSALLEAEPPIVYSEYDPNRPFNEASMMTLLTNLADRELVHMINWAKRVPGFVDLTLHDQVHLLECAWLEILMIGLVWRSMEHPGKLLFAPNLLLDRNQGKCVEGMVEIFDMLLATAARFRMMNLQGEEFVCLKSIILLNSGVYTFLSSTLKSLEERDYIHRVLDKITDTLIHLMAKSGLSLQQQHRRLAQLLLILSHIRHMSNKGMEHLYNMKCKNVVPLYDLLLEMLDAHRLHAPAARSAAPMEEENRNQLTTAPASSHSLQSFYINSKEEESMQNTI
Sequence of zebrafish Thyroid Hormone Receptor beta (TRb), thrb (gene 30607) (Q9PVE4 whole entry, looked up, the tested form may be a part): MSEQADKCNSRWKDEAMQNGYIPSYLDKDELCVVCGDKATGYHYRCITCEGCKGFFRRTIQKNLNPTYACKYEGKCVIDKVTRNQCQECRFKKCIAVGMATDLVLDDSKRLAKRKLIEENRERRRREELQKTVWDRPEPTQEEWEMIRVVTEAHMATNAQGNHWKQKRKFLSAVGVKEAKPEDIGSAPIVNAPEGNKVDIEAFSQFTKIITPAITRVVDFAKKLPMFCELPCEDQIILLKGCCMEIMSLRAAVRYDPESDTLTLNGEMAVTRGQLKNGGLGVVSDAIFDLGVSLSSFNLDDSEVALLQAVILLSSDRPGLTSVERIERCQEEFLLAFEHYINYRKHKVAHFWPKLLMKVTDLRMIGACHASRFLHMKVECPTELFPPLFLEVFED
Sequence of Peroxisome proliferator-activated receptor gamma (Homo sapiens) (P37231 whole entry, looked up, the tested form may be a part): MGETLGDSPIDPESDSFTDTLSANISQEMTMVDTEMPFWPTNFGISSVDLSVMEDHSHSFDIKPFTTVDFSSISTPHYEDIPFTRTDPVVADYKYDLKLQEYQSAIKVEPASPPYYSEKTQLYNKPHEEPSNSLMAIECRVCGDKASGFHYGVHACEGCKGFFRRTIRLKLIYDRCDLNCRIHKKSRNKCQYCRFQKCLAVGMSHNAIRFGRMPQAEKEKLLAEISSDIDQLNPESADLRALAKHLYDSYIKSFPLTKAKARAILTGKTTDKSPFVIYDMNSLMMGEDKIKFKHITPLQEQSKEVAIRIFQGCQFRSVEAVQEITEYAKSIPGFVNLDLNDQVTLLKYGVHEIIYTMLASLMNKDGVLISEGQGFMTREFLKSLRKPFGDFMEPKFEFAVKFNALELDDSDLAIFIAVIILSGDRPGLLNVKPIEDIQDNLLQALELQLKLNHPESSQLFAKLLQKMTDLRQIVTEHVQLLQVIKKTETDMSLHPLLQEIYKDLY
Sequence of mouse Peroxisome Proliferator-activated Receptor gamma (PPARg), Pparg (gene 19016) (P37238 whole entry, looked up, the tested form may be a part): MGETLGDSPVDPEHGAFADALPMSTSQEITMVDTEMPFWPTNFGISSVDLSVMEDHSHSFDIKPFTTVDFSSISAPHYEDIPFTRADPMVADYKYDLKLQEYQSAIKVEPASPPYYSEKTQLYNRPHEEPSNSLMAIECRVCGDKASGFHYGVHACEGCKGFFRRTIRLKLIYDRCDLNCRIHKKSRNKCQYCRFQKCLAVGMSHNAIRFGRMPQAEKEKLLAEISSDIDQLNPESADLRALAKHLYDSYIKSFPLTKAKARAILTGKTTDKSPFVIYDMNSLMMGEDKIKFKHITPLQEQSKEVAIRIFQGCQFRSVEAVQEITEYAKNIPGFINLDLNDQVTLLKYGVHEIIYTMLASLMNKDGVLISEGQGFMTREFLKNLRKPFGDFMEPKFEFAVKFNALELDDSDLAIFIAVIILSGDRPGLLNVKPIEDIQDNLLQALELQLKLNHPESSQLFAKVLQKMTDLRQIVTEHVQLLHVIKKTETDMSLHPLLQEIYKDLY
Sequence of Nuclear receptor subfamily 1 group I member 2 (Mus musculus) (O54915 whole entry, looked up, the tested form may be a part): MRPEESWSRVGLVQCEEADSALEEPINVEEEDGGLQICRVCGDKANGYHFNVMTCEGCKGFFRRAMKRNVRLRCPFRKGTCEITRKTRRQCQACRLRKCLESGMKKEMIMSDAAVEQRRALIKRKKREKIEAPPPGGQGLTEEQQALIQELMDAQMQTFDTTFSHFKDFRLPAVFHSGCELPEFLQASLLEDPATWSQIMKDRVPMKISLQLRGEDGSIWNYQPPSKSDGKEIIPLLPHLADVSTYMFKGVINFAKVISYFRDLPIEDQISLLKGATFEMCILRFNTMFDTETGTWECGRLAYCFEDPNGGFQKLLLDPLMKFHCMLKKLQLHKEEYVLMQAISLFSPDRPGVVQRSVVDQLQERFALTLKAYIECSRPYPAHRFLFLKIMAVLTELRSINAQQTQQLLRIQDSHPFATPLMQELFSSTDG
Sequence of zebrafish Thyroid Hormone Receptor alpha (TRa), thraa (gene 30670) (Q98867 whole entry, looked up, the tested form may be a part): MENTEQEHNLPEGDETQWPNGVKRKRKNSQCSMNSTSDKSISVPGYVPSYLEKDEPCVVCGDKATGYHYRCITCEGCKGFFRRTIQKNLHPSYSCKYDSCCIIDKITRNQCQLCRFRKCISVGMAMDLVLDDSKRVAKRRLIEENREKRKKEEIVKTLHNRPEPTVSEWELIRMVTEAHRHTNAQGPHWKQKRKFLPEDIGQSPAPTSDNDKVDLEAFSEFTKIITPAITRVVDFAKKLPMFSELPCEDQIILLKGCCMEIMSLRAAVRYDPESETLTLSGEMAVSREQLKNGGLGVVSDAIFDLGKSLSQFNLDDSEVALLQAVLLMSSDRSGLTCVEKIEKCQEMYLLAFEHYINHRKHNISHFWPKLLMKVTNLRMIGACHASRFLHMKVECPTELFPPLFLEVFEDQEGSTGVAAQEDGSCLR
Sequence of GAL4 Transcription Factor (Internal Marker), GAL4 (gene 855828) (P04386 whole entry, looked up, the tested form may be a part): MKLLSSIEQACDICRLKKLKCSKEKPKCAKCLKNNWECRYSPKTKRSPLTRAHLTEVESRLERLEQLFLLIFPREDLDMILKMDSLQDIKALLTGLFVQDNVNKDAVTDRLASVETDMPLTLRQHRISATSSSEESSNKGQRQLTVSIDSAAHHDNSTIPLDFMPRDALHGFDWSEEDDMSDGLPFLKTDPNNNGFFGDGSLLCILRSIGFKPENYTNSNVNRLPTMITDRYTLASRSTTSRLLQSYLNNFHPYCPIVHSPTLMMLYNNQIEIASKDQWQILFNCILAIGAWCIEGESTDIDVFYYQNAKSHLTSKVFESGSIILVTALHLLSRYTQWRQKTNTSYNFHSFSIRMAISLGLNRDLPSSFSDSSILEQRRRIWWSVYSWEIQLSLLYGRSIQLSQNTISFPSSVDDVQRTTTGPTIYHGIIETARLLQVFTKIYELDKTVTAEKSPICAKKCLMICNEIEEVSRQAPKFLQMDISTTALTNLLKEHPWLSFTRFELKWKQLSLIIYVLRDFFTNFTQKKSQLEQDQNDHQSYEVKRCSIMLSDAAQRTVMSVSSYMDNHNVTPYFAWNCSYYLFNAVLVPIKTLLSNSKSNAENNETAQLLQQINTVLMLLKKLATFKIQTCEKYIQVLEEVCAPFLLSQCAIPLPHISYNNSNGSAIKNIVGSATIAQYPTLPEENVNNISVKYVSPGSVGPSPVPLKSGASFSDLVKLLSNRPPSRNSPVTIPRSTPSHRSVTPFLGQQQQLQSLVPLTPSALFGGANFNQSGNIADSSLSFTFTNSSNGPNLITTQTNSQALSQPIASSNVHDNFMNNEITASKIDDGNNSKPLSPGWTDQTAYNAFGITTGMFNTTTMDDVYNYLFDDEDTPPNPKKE
Sequence of human Thyroid hormone Receptor beta (TRb), THRB (gene 7068) (P10828 whole entry, looked up, the tested form may be a part): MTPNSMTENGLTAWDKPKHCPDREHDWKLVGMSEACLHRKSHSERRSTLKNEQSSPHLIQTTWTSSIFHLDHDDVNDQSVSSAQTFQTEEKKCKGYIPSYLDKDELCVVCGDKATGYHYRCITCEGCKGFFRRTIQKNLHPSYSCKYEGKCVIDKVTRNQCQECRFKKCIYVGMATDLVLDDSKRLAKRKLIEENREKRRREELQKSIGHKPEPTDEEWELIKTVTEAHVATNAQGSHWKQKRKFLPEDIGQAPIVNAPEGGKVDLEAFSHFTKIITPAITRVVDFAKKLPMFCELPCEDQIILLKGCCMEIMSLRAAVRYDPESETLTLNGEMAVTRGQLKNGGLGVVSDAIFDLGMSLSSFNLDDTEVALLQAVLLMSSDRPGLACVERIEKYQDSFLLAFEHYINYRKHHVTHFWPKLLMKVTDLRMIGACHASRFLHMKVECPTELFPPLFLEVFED

In the case of `CCC(=O)Nc1ccc(Cl)c(Cl)c1`, the result in assay [1], in assay [2], in [3] and in [4] was inactive.

By AC50 is commonly meant the concentration at which the activity in the assay is half-maximal. For the compound `CCC(CC)Nc1c([N+](=O)[O-])cc(C)c(C)c1[N+](=O)[O-]`, the result in [1], in assay [5] and in assay [4] was inactive. Also, the AC50 in assay [2] is 2.52 µM (active) and 1.7 µM (active); in [3] it was 5.63 µM (active) and 4.3 µM (active).

For the compound `CCCOCC(=Nc1ccc(Cl)cc1C(F)(F)F)n1ccnc1`, the call in assay [6], in assay [7], in [9], in [12], in [13] and in [14] was inactive. In addition, the outcome in assay [15], in assay [1], in assay [5], in [3] and in assay [4] was inactive. Further, the concentration at half-maximal activity (AC50) is 0.985 µM (active) in assay [8], 0.674 µM (active) in [10], 0.201 µM (active) in [11] and 100 µM (active) in assay [16].

As to `COc1ccc(C(=CC(=O)N2CCOCC2)c2ccc(Cl)cc2)cc1OC`, the outcome in assay [1], in assay [2], in assay [5], in assay [17], in [3] and in assay [4] was inactive.

As to `CCc1cccc(C)c1N(C(=O)CCl)C(C)COC` (configuration not stated), the result in [18], in [7], in [9], in assay [12], in [13] and in assay [15] was inactive. For the same compound, the result in assay [16], in [1], in assay [2], in assay [5], in assay [17] and in assay [19] was inactive. The call in assay [3] and in assay [20] was inactive. The AC50 in assay [8] was 5.37 µM (active); in assay [10] it was 25.5 µM (active); in [11], 3.28 µM (active).
